# Measurements reported in PubChem BioAssay (NCI).
# About 83,000 compounds went through this panel and 20% of them were active in at least one assay; those are over-represented in the sample as a whole.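 How to read the values: 0–100, growth inhibition (40 = 60% inhibited); 0, no net growth; -100 to 0, cell death (-40 = 40% of starting cells died; -100 = all dead).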 Unmarked numbers belong to inactive results. The source made the active and inactive calls. How the source made its calls: active means growth percent below 10; inactive means the rest.
# Test system: T-47D breast
# Experiment: NCI-60 one-dose screen, 48 h (100 = growth as untreated, 0 = no growth, -100 = all killed)
# Conditions: 10 µM unless noted
row,SMILES,growth
1,CCOP1(=O)CC(C)=C(Cl)C(P(=O)(O)O)C1 (stereo not given),98.6%
2,O=Nc1c(-c2c(O)[nH]c3cc(Br)ccc23)[nH]c2ccccc12,-31.1% (active)
3,C=CCNC(=S)NNc1ccc([N+](=O)[O-])cn1,113%
4,CCOC(=O)NNc1[nH]c(-c2ccc(OC)cc2)cc1C#N,44.1%
5,C=CCC(CCC(CC=C)C(=O)OCC)C(=O)OCC (stereo not given),105%
6,O=C(CCl)NC1c2ccccc2Oc2ccccc21,65.9%
7,O=C(N/N=C\c1ccc(Cl)cc1)C(=O)N/N=C\c1ccc(Cl)cc1,99.2%
8,C=C(NC(=O)[C@H](C(C)C)N(C)c1cccc2[nH]ccc12)C(=O)OC,95.4%
9,COc1ccc(C2=NN(C(=O)c3cc(-c4ccc(C)cc4)nc4ccccc34)C(c3cc(-c4ccccc4)nn3-c3ccccc3)C2)cc1 (stereo not given),72.7%
10,COc1ccc(C(=O)N2N=C(c3ccc(Br)cc3)CC2c2cn(-c3ccccc3)nc2-c2ccccc2)cc1 (stereo not given),61.1%
11,CC(=O)O.[In],103%
12,COc1ccc(NC(=O)/C=C(C)/C=C/C=C(C)/C=C/C2=C(C)CCCC2(C)C)cc1,17.8%
13,CCOC(=O)CCCCCCCCC(=O)OCC,89.6%
14,COC(=O)C(N)CC(C)C (stereo not given),92%
15,O=C(/C=C1\C(=O)N(Cc2ccc([N+](=O)[O-])cc2)c2ccccc21)c1ccc(OCCN2CCCCC2)cc1,-62.8% (active)
16,Cc1ccc2c(O)c(O)cc(NC(C)CCCN)c2n1 (stereo not given),63.3%
17,N/C(=N\O)c1ccncc1,102%
18,COc1cc(/C=C/C(=O)c2ccc(F)cc2)ccc1OCCCCOc1cc2c(cc1OC)C(=O)N1CCCC1C=N2 (stereo not given),1.74% (active)
19,COc1cc(-c2cc3cnccc3c3nc(N)c4ccncc4c23)cc(OC)c1OC,37.5%
20,CC[n+]1c(C)ccc2cc(C)ccc21,91.3%

row,SMILES,growth
1,O=C(/C=C/c1ccc(Br)cc1)c1ccccc1,74.8%
2,CCN(CC)CCNc1ncnc2c1cnn2-c1ccc(Cl)cc1,65%
3,C/C(=C\c1ccc2ccccc2c1)[N+](=O)[O-],-52.8% (active)
4,Oc1ccccc1/C=N/N=C/c1c(O)ccc2ccccc12,63.4%
5,CC(=O)CC(=O)OC/C=C(/C)CCC=C(C)C,123%
6,COc1cccc2c1nc1cccc(OC)c1[n+]2[O-],32%
7,COc1ccc(/C=C2\SC(=O)N(Cc3cc(=O)oc4ccc(OC)cc34)C2=O)cc1,63.1%
8,CCCCCSc1ccc2nc(NC(=O)OCC)sc2c1,29.7%
9,CCNc1nnc(COc2ccc(CNC(=O)CCCC/C=C/C(C)C)cc2OC)o1,81%
10,CCCCCCCCCCN1CC2CCCCC2C1 (stereo not given),56.7%
11,CCCCCCCCCCCCCCCC[n+]1cccc(C#N)c1,49.2%
12,Nc1nc2c(c3ncncc13)C(c1cccc(C(F)(F)F)c1)Cc1ncncc1-2 (stereo not given),37.9%
13,O=P(OCCCl)(OCCCl)C(O)c1ccccc1Cl (stereo not given),98.2%
14,CCCCCCCCCCCCOC(=N)N(C)C,89.9%
15,COC(=O)C(C(=O)OC)C(Br)C(Br)C(Br)c1ccccc1 (stereo not given),-32.9% (active)
16,CCCCCCCCCC(C)NC(=O)CCl (stereo not given),82.6%
17,CC1=C(C)C[C@]2(C(=O)O[C@H]3CCCC[C@@H]32)[S@](=O)C1,105%
18,CCCCN(CCC)CCCCCCCCCCN1CCCc2ccccc21,102%
19,CCCCCCCCCC[N+](C)(C)N,96.7%
20,COc1ccc(-c2nnc(SCC(=O)Nc3ccc(C(=O)/C=C/c4cc(OC)c(OC)c(OC)c4)cc3)n2-c2ccccc2)cc1OC,-43.3% [100 µM] (active)
